Where “and” joins values, the source holds several entries; their conditions need not be identical. Identical values can stand only once. Results filed as inconclusive are left out. A structure can be active in one record and inactive in another. Calls of active or inactive are those of the source. Unless noted, the call rests on the fitted dose curve; in most records, active means well fitted curve in the direction sought with a large enough effect; inconclusive means small, poorly fitted or top-dose-only effect, or another doubt; inactive means no such curve, though single readings can be large; an effect the other way counts as inactive or inconclusive.

The target of assay [1] is Calcium and integrin-binding protein 1 (Homo sapiens) (UniProt Q99828). As to the kind of experiment: Primary qHTS for Identification of Calcium Integrin Binding Protein 1 (CIB1) Competitor (AID 1508620).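 Further: GST tagged CIB1 binding a fluorescein labelled alphaIIb integrin peptide tracer; top concentration of the series differs between compounds.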 A digest of the protocol:
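CIB1-GST (1 uM final) and compound incubated 15 min at room temperature before adding FITC-alphaIIb peptide tracer (100 nM final). Competition for binding read by fluorescence polarization (ex 480, em 540) after another 15 min at room temperature.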

Assay [2] in a line: Primary qHTS for small molecule stabilizers of the endoplasmic reticulum resident proteome: Secreted ER Calcium Modulated Protein (SERCaMP) assay (AID 1508630). In a few lines:
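The SH-SY5Y reporter protocol was run at 3 concentrations up to 38.3 uM (primary) or 11 concentrations (follow-up): 16 h compound, 100 nM thapsigargin for 4 h, then extracellular luciferase luminescence.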
On the technique in general: In qHTS, concentration-response curves come from the screen itself.

Assay [3] deals with Cytochrome P450 2D6 (Homo sapiens) (UniProt P10635). The assay can be described thus: Cytochrome P450 family 2 subfamily D member 6 (CYP2D6) small molecule antagonists: luciferase biochemical (cell-free) qHTS assay (AID 1645840; active means well fitted curve in the direction sought with a large enough effect in the repeat runs; an effect the other way counts as inactive or inconclusive; further: nearly all actives have a fitted effect of over 55% in size; further: potency means the concentration at half of the fitted maximal effect). In a few lines: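 P450-Glo CYP2D6 system: proluciferin substrate converted by enzyme to luciferin, read by luminescence proportional to activity. Enzyme-substrate mix with compound 10 min at room temperature, then NADPH regeneration 1 h before detection reagent.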
Chain of Cytochrome P450 2D6 (Homo sapiens) (P10635 whole entry, looked up): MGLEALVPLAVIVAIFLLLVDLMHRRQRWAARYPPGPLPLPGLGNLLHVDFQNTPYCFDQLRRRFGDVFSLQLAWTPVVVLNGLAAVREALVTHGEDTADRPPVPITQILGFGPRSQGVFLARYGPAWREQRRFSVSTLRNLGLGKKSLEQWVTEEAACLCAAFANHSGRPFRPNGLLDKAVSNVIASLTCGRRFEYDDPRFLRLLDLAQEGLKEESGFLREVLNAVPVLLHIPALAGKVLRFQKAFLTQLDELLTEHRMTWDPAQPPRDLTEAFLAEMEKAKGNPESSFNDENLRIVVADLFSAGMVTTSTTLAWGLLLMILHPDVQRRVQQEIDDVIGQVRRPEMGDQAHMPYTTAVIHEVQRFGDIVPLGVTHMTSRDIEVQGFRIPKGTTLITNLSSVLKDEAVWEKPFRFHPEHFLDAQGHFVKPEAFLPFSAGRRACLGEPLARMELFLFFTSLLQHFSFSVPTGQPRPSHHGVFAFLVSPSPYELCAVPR

The target of assay [4] is Cytochrome P450 2C9 (Homo sapiens) (UniProt P11712). The assay can be described thus: Cytochrome P450 family 2 subfamily C member 9 (CYP2C9) small molecule antagonists: luciferase biochemical (cell-free) qHTS assay (AID 1645842; active means well fitted curve in the direction sought with a large enough effect in the repeat runs; an effect the other way counts as inactive or inconclusive; further: nearly all actives have a fitted effect of over 55% in size; further: potency means the concentration at half of the fitted maximal effect). In a few lines: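 P450-Glo CYP2C9 system: proluciferin substrate with enzyme in mix containing 0.4% BSA, 10 min at room temperature, then NADPH regeneration solution added and incubated 1 h at 37C. Detection reagent stopped reaction; luminescence read after 20 min as RLU.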
Chain of Cytochrome P450 2C9 (Homo sapiens) (P11712 whole entry, looked up): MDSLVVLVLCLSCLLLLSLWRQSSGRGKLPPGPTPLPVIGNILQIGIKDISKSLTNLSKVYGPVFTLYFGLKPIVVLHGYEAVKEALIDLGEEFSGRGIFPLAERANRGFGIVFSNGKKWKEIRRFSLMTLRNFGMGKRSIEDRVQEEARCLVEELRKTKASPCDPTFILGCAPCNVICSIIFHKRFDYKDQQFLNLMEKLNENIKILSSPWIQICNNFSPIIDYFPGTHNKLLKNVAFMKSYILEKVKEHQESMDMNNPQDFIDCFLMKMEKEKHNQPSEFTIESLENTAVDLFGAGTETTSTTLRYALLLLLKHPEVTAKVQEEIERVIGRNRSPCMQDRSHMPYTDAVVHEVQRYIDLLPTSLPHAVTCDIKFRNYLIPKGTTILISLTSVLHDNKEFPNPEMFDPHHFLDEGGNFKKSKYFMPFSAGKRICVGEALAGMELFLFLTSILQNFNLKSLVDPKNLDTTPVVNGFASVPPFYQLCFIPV

A short description of assay [5]: Primary qHTS for inhibitors of nuclear receptor binding SET domain protein 2 (NSD2) in an isogenic RCH-ACV NSD2 p.E1099K mutant (9B) (AID 1645876). Further: nearly all actives have a fitted effect of over 70% in size. Further: potency means the concentration at half of the fitted maximal effect.
A short description of assay [6]: Primary qHTS for inhibitors of nuclear receptor binding SET domain protein 2 (NSD2) in an RCH-ACV wild type WT cells (2C) (AID 1645877). Further: nearly all actives have a fitted effect of over 70% in size. Further: potency means the concentration at half of the fitted maximal effect.
In assay [7] the target is N-terminal Xaa-Pro-Lys N-methyltransferase 1 (Homo sapiens) (UniProt Q9BV86). As to the kind of experiment: Confirmatory qHTS for Inhibitors of N-terminal methyltransferase 1 (NTMT1): MTaseGlo Assay (AID 1645874). Further: potency means the concentration at half of the fitted maximal effect; nearly all actives have a fitted effect of over 65% in size. An excerpt:
Assay Submitter (PI): Rong Huang Ph.D.
Purdue University, West Lafayette, IN 47907
The N-terminal methytransferase 1 is the first methyltransferase that methylates protein alpha-N-amines and plays an important role in regulating cell mitosis, chromatin interactions and DNA repair. It is observed to be over-expressed in various cancer patient tissues like malignant melanoma and colorectal cancer tissues. Knockdown of NTMT1 in cancer cells causes cell mitotic defects and enhances sensitivity to DNA damaging chemotherapeutics. […] These critical cellular processes in which NTMT1 is implicated, coupled with emerging links to cellular dysfunction, strengthen the inference that NTMT1 is a compelling novel anticancer target. Progress have been made in understanding the molecular properties of NTMT1 and the biological consequences of protein alpha-N-terminal methylation, but there are no specific small molecule probes available for NTMT1 to fully characterize its MTase activity. To address this unmet need, a panel of assay is created and established to enable quantitative high-throughput screening (qHTS) for novel, potent, and selective small molecule NTMT1 inhibitors. Two orthogonal qHTS that use different reagents (ThioGlo vs. MTaseGlo) are developed for primary robotic screening against the NCATS chemical library of more than 400,000 small molecules. Identified inhibitors are reacquired, validated, and further characterized.
MTaseGlo Assay is a luminescence screen that measure the activity of methyltransferases based on the reaction product S-adenosyl homocysteine (SAH). The substrate SAM is converted to SAH upon enzyme activation. MTase-Glo reagent and detection solution convert SAH to ATP and measure the light from the luciferase reaction.
Materials: NTMT1 enzyme, substrate SPKRIA, control peptide RCC1-6 is provided by the Huang laboratory.
SEQUENCE No. (e.g., 1, 2, 3, etc.); […] (e.g., Cells, Incubation, Reagent, etc.); VALUE; DESCRIPTION
1; Enzyme; 3 uL; Dispense enzyme mixture (final concentrations of 125 nM NTMT1 and 100 uM SAM) into Greiner 1536-well white / solid bottom assay plate (Greiner Bio One, Monroe, NC).
2; Compounds; 23 nL; Compounds and controls were transferred via a Kalypsys Pin Tool (Wako USA) equipped with a 1536-slotted pin array (Wako Automation, Richmond, VA)
3; Incubation; 15 min; Incubate at room temperature
4; Substrate; 1 uL; Dispense 1 uL of substrate at final concentration of 1 uM. Buffer solution was dispensed in control wells. The assay plate was covered with metal lids.
5; Incubation; 30 min; Incubate at room temperature, protected from lights.
6; Reagent; 1 uL; Dispensed 5x MTase-Glo detection reagent (R) into the assay plate. The plate was covered with metal lids.
7; Incubation; 30 min; Incubate the assay plates at room temperature in the dark to allow for SAH to be converted to ADP.
8; Reagent; 5 uL; Dispense 5 uL of 1x MTase-Glo Detection Solution (R) to allow for ADP to be converted to ATP which was then detected with a luciferase reaction.
9; Centrifuge; 15 sec; Centrifuge the assay plate for 15 seconds at 1000 RPM.
10; Incubation; 30 min; Assay plates were incubation at room temperature in the dark.
11; Detection; Luminescence; Plates were read on ViewLux detector (PerkinElmer). Data were normalized to no-enzyme (0% activity) and no-inhibitor (DMSO; 100%) controls, and the resulting percent inhibition data were fitted to a 4-parameter Hill equation using GraphPad Prism.

Assay [8] addresses Cytochrome P450 3A4 (Homo sapiens) (UniProt P08684). The assay can be described thus: Cytochrome P450 family 3 subfamily A member 4 (CYP3A4) small molecule antagonists: luciferase qHTS assay (AID 1645841; active means well fitted curve in the direction sought with a large enough effect in the repeat runs; an effect the other way counts as inactive or inconclusive; further: nearly all actives have a fitted effect of over 45% in size). The method, then: National Center for Advancing Translational Sciences [NCATS]
Cytochrome P450 (CYP) enzymes are membrane-bound hemeproteins that play a key role in metabolism of drugs and xenobiotics. Assaying the effect of chemicals on CYP isozymes is useful to minimize the adverse drug reactions and toxicities in drug development process. Chemical compounds were tested for their effect on CYP enzyme activities by using P450-Glo (TM) screening systems (Promega Corporation, Madison, WI). These systems provide a luminescent method containing proluciferin substrates and are converted to luciferin products by CYP isozymes. The luciferin products formed are detected with a luciferin detection reagent, and the amount of light produced is proportional to CYP activity. P450-Glo (TM) CYP3A4 screening system (Catalog. No. V9910) was used to detect the compounds that interfere in CYP3A4 activity. […]
Two ul of enzyme-substrate mix was dispensed into medium binding white/solid 1536-well plates (Greiner Bio-One North America Inc., Monroe, NC) using a Flying Reagent Dispenser (FRD, Aurora Discovery, San Diego, CA). […] The reaction was stopped by adding 4 ul of detection reagent using an FRD and after 20 min incubation at room temperature, the luminescence signal was measured using a ViewLux plate reader (Perkin Elmer, Shelton, CT). Data were expressed as relative luminescence units.

Chain of Calcium and integrin-binding protein 1 (Homo sapiens) (Q99828 whole entry, looked up): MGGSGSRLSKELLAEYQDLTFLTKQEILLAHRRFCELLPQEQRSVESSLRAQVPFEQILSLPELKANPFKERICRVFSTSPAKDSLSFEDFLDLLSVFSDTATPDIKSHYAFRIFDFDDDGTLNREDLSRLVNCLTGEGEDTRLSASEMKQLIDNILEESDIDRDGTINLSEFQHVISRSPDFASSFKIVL
Chain of Cytochrome P450 3A4 (Homo sapiens) (P08684 whole entry, looked up): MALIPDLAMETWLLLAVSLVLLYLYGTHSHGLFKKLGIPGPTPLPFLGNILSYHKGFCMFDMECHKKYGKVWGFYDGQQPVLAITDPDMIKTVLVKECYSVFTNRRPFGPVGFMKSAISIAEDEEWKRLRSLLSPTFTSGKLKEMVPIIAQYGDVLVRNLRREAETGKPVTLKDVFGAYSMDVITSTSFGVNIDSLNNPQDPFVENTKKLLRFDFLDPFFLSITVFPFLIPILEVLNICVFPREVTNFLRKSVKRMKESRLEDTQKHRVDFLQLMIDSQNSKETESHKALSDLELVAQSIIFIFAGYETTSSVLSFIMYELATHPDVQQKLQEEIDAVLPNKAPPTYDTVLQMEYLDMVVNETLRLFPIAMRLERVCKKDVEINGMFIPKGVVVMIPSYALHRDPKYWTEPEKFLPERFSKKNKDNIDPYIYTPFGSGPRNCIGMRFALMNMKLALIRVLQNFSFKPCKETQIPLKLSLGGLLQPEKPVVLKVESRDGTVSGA
Chain of N-terminal Xaa-Pro-Lys N-methyltransferase 1 (Homo sapiens) (Q9BV86 whole entry, looked up): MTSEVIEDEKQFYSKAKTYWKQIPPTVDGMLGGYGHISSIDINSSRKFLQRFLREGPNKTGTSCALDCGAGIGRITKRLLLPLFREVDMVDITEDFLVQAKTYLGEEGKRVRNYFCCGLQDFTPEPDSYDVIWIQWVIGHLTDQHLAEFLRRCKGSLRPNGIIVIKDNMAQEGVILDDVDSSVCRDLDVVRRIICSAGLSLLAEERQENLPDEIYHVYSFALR

Turning to `COc1cc2ncnc(Nc3cc(Br)c(O)c(Br)c3)c2cc1OC`, the Potency entry in assay [1], in assay [2] and in assay [3] was “inactive” in each case.
Take `CNC(=O)c1c(-c2ccc(F)cc2)oc2cc(N(CCO)S(C)(=O)=O)c(C3CC3)cc12`: the Potency entry in assay [1], in assay [2], in assay [3], in assay [5] and in assay [6] was “inactive” throughout. Also, the Potency in assay [4] is 10.7 µM (active).
Turning to `Clc1ccc(COC(Cn2ccnc2)c2ccc(Cl)cc2Cl)c(Cl)c1` (centres undefined), the Potency result in assay [1] and in assay [2] was “inactive” each time. The results for the Potency in assay [3] and in assay [4] were 1.07 µM (active) and 0.19 µM (active), respectively.
For the compound `CNC1CCC(N(Cc2cccc(-c3ccncc3)c2)C(=O)c2sc3ccccc3c2Cl)CC1` (centres undefined), the Potency result in assay [1] and in assay [2] was “inactive” each time. Further, the Potency in assay [3] is 4.25 µM (active); in assay [4], 10.7 µM (active); in assay [5], 5.15 µM (active) and 9.34 µM (active); in assay [6], 5.78 µM (active) and 7.42 µM (active).
For the compound `c1ccc(-c2oc3ncnc(NC[C@@H]4CCCO4)c3c2-c2ccccc2)cc1`, the Potency result in assay [1], in assay [2] and in assay [5] was “inactive” each time. For the same compound, the Potency in assay [3] was 10.7 µM (active); in assay [4] it was 7.56 µM (active); in assay [7], 8.91 µM (active); in assay [6], “inactive and 18.3 µM (active)”.
`CC(C)(OCc1nn(Cc2ccccc2)c2ccccc12)C(=O)O`: the Potency result in assay [1], in assay [2], in assay [3], in assay [4], in assay [5] and in assay [6] was “inactive” each time. For the same compound, in assay [8], the call was inactive.
`O=c1[nH]nc(OCCCc2ccc(Cl)cc2)c(NCc2cccnc2)c1Br`: the Potency result in assay [1] and in assay [2] was “inactive” throughout. The Potency is 10.7 µM (active) in assay [3], 1.51 µM (active) in assay [4], 8.17 µM (active) in assay [5] and 9.16 µM (active) in assay [6].
On to `CC(C)(C)c1nc(-c2cccc(NS(=O)(=O)c3c(F)cccc3F)c2F)c(-c2ccnc(N)n2)s1`, for which the Potency result in assay [1], in assay [2] and in assay [3] was “inactive” in each case. Also, the figures for the Potency in assay [4], in assay [5] and in assay [6] were 6.74 µM (active), 5.9 µM (active) and 4.68 µM (active), respectively.
On to `C[C@@H](NC(=O)c1ncnc(N)c1Cl)c1ncc(C(=O)Nc2cc(C(F)(F)F)c(Cl)cn2)s1`, for which the Potency result in assay [1], in assay [2] and in assay [3] was “inactive” each time.
As to `CCOC(=O)N1c2ccc(C(F)(F)F)cc2[C@@H](N(Cc2cc(C(F)(F)F)cc(C(F)(F)F)c2)C(=O)OC)C[C@H]1CC`, the Potency entry in assay [1], in assay [2], in assay [3], in assay [4], in assay [5] and in assay [6] was “inactive” in each case.
